# An excerpt weighted towards active compounds, which were near 3.8% of everything screened.
# Yeast superoxide: caloric restriction mimetics inhibiting age-related superoxide in yeast; S. cerevisiae aged cells, superoxide DHE fluorescence; stronger effect = lower value; superoxide response (% of plate mean), % at 10 µM; 330,000 tested, 0.18% active; AID 2690;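 active = superoxide response under a set limit, about three screen SD below normal, cut at about 65% in these data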;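 note: yeast aged for seven days with compound at 30 °C before DHE staining; 100% = average MFI of all compound-treated wells on the plate with controls excluded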
# tim23-1 inh: growth inhibitors of tim23-1 mutant yeast; 330,000 tested, 1.3% active; S. cerevisiae tim23-1 growth, BacTiter-Glo luminescence, 24 h; AID 463212; inhibition, % at 20 µM;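 active = growth inhibition of the mutant yeast at or above 50%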;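 note: temperature-sensitive mutant grown at 25 °C; plate controls were DMSO-treated mutant yeast for no effect and medium wells lacking yeast for full effect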
# tim10-1 inh: growth inhibitors of tim10-1 mutant yeast | S. cerevisiae tim10-1 ts strain growth, BacTiter-Glo, 24 h | inhibition, % at 20 µM | 330,000 tested, 2.2% active | AID 463190;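 active = inhibition of at least 40%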;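 note: mutant grown at 25 °C; 0% = DMSO wells with yeast and 100% = wells holding no yeast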
# TIM10 inh: inhibits growth of TIM10 yeast strain; S. cerevisiae TIM10 strain growth, BacTiter-Glo luminescence, 24 h; inhibition, % at 10 µM; 330,000 tested, 1.4% active; AID 463195;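 active = inhibition of 40% or more at the single tested concentration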;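 note: wild-type TIM10 isogenic control strain grown at permissive 25 °C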
# NLRP3 yeast inh: NALP3 inhibition in yeast | Yeast reconstituted NLRP3/ASC/caspase-1, beta-gal luminescence, 24 h | inhibition, % at 10 µM | 330,000 tested, 0.39% active;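 active = inhibition of 50% or more; inactive = inhibition below 50%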;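 note: plate controls were induced DMSO wells for no effect and uninduced yeast grown without galactose for full effect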
# tim10-1 confirm: confirmation of tim10-1 mutant yeast growth inhibitors | shares compounds with tim10-1 inh | S. cerevisiae tim10-1 ts strain growth, BacTiter-Glo, 24 h | inhibition, % at 20 µM | 7,400 tested, 56% active | AID 463213;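 active = inhibition of yeast growth at or above a set limit in either of two repeat tests at 20 µM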;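 note: tim10-1 mutant grown at permissive 25 °C to find synthetic lethal compounds; 0% = DMSO yeast wells and 100% = medium wells without yeast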
# * marks the source's active call; other numbers are inactive results; / = no result shown.
SMILES,Yeast superoxide,tim23-1 inh,tim10-1 inh,TIM10 inh,NLRP3 yeast inh,tim10-1 confirm
COc1ccc(C2=CC(c3ccc(OC)c(OC)c3)NC(=S)N2)cc1 (configuration not stated),104.3,3.7,11.8,6.6,-9.2,/
CCc1c(C(=O)NCc2ccccc2Cl)[nH]c(C)c1C(C)=O,98.2,11.9,55.8*,-4.8,16.0,-5.3
O=C(COC(=O)COc1ccc(Cl)cc1Cl)NC1CCCCCC1,129.1,16.4,4.8,-1.8,3.5,/
c1ccc(CNc2nc(NCc3ccccc3)c3ccccc3n2)cc1,90.8,-67.5,61.7*,-37.2,30.0,-89.2
CCCCCN(C(=O)CCC(=O)OCc1ccc(C(C)C)cc1)c1c(N)n(CCCC)c(=O)[nH]c1=O,101.4,-6.4,5.9,4.8,2.8,/
Cc1nc2c(ccc3nc(NC(=O)c4ccc(S(=O)(=O)N(C)C)cc4)sc32)s1,94.7,5.4,7.8,5.6,6.9,/
COc1cccc(Oc2nnnn2-c2ccccc2)c1,108.6,33.9,41.7*,21.6,-56.3,32.9*
O=C(N/C(=C/c1ccc(Br)cc1)C(=O)N1CCCC1)c1cccs1,120.1,33.9,46.0*,23.3,-8.0,23.9
COc1cc(Br)cc(C=Nc2cccc(C(F)(F)F)c2)c1O,101.0,/,/,/,/,/
COc1ccc(-c2cc(C(=O)N3CCCCCC3)c3cc(C)ccc3n2)cc1,86.9,44.5,40.3*,9.2,26.7,22.0
NC(=O)Nc1ccc(Nc2ccccc2)cc1,88.5,0.6,-8.6,-14.1,9.5,/
COc1ccccc1N1C(=O)CC(Sc2n[nH]c(-c3cccc(C)c3)n2)C1=O (configuration not stated),100.8,46.4,47.4*,9.2,7.1,35.8*
COc1ccc(C(=O)NNC(=O)CSc2nnc(C)n2CC2CCCO2)cc1 (configuration not stated),100.0,18.6,5.3,5.9,4.2,/
Cc1sc2ncnc(N3CCOCC3)c2c1C,90.0,8.4,16.6,10.5,15.2,/
COc1cc(NC(=O)C2=C(N3CCOCC3)/C(=C\c3ccc(N(C)C)cc3)CCC2)cc(OC)c1OC,108.3,26.6,29.8,21.8,16.4,/
C/C(CC(=O)Nc1ccc(Cl)c(C(F)(F)F)c1)=N\NC(=O)c1cnccn1,100.3,34.5,49.0*,16.7,3.9,25.3
COc1ccc(C2C=C(C34CC5CC(CC(C5)C3)C4)NC(=S)N2)cc1 (configuration not stated),87.9,35.2,43.0*,22.0,12.7,30.0
CCn1c(SCC(=O)Nc2ncc(C(F)(F)F)cc2Cl)nnc1-c1cccc(C)c1,102.8,12.9,12.3,-19.5,13.8,/
O=C(NCC1COCCO1)c1ccc2nc(Cc3cccc(Cl)c3)oc2c1 (configuration not stated),108.1,9.6,9.4,8.4,13.4,/
O=C(NNc1ccccn1)C(c1ccccc1)c1ccccc1,100.4,4.2,21.5,5.6,11.3,/
O=S(=O)(O)c1nc2ccccc2n1Cc1cccc2ccccc12,99.9,3.5,12.7,7.2,-8.3,/
CN(C)c1nc(OCCOC(=O)Nc2ccc(Cl)cc2Cl)nc(N(C)C)n1,109.9,30.4,41.6*,18.1,6.9,15.4
CN(C)CCCN(C(=O)c1ccc([N+](=O)[O-])s1)c1nc2cc3c(cc2s1)OCCO3,73.0,21.2,43.3*,31.0,28.0,38.5*
Cc1c(C)n(C)c2ccc(C(=O)Nc3cccc4ccccc34)cc12,93.9,38.3,42.6*,24.4,25.5,32.1*
COc1ccc(C)cc1NC(=O)c1ccc2c(=O)n3c(nc2c1)CCCCC3,197.7,36.1,40.5*,-1.7,14.1,6.2
SMILES,Yeast superoxide,tim23-1 inh,tim10-1 inh,TIM10 inh,NLRP3 yeast inh,tim10-1 confirm
Cc1ccc2cc(CN(CC3CCCO3)C(=S)Nc3ccccc3)c(=O)[nH]c2c1 (configuration not stated),102.8,40.7,44.2*,15.1,8.9,16.3
CCOC(CNC(=O)CN1C(=O)COc2ccc(S(=O)(=O)N3CC(C)CC(C)C3)cc21)OCC (configuration not stated),96.2,15.8,9.5,0.0,6.9,/
COc1cc(C2C3=C(CCCC3=O)Nc3[nH]n(-c4ccccc4)c(=O)c32)ccc1OC(C)=O (configuration not stated),102.1,-3.1,8.1,16.1,7.0,/
Cc1ccc(-c2cc(-c3ccc(C)cc3O)[nH]n2)cc1,103.2,40.8,8.6,33.4,22.4,/
COC(=O)CSc1nnc(Cc2ccccc2)n1-c1ccc(C)cc1,105.2,15.8,41.0*,19.3,1.2,25.5
COc1ccc2sc(N(CCCN(C)C)C(=O)c3ccc(S(=O)(=O)N4CCCc5ccccc54)cc3)nc2c1,105.3,27.7,57.5*,38.9,35.9,31.5*
Fc1ccc(C(c2nnnn2C2CCCC2)N(Cc2ccco2)CC2CCCO2)cc1 (configuration not stated),92.9,27.3,51.6*,39.1,8.2,42.3*
CCN(C(=O)CN1CCN(c2ccccc2F)CC1)c1c(N)n(Cc2ccccc2)c(=O)[nH]c1=O,90.8,7.9,0.1,1.5,15.0,/
Cc1ccc(-c2csc3ncnc(N4CCN(c5ccccc5O)CC4)c23)cc1,88.5,43.9,44.2*,-7.4,10.6,5.4
Cc1cc(OCC(=O)NCc2ccncc2)ccc1Cl,101.6,-15.7,3.5,-4.3,14.2,/
CCCCN(C(=O)CC1CCCCC1)c1c(N)n(CC(C)C)c(=O)[nH]c1=O,123.3,7.1,-5.3,3.1,8.9,/
COc1ccc([C@H]2[C@H]3C=CC[C@@H](C)[C@@H]3C(=O)N2Cc2ccccc2)cc1Cl,95.3,38.3,42.3*,30.5,12.1,30.0
Fc1cccc(-c2cc3nc4c(c(NCc5ccco5)n3n2)CCCC4)c1,91.5,49.8,49.6*,26.9,31.6,35.5*
S=C(Nc1ccccc1Cl)N(Cc1ccccc1)Cc1ccccn1,111.4,33.2,46.8*,2.5,-13.7,25.4
Cc1nc(C)n(C(C)CNC(=O)c2cccc(Br)c2)n1 (configuration not stated),93.0,12.7,4.9,2.1,6.0,/
O=C(CCNC(=O)c1ccccc1Cl)Nc1nc(-c2ccccc2Cl)cs1,97.2,27.9,40.2*,1.2,6.0,20.5
COC(=O)c1cnc(SCc2ccc([N+](=O)[O-])cc2)n1C,111.0,17.4,7.6,1.0,13.3,/
CCOc1cccc(C(=O)N(Cc2cccc(F)c2)C2CCS(=O)(=O)C2)c1 (configuration not stated),115.6,9.2,27.0,3.6,9.2,/
CCOC(=O)c1c(NC(=O)c2c(C(=O)O)cccc2[N+](=O)[O-])sc(C)c1C,113.0,-7.4,0.0,14.3,12.3,/
COc1cccc(C2CC(=O)Nc3cc4c(cc32)CCC4)c1 (configuration not stated),144.3,39.9,3.2,19.5,23.9,/
N#Cc1cc(Oc2cccc3cccnc23)c(-n2nnc3ccccc32)cc1C#N,155.6,33.6,48.0*,32.5,13.7,33.2*
O=S(=O)(/C=C/c1ccccc1)N1CCN(c2nc(-c3cccnc3)nc3ccccc23)CC1,99.6,15.8,37.4,8.2,20.9,/

# High-throughput results: PubChem, several laboratories
